Reference: PubChem BioAssay (EPA / NIEHS)
“And” between values parts separate entries of the source, which are not always exact repeats. Equal entries are not always repeated. The source made the active and inactive calls. Rule for the calls: active = hit-call score of the fitted dose curve at least 0.9, where 1 is the maximum; inactive = score below 0.9.

read-out: Matrix Metallopeptidase 9 (MMP9), MMP9 (gene 4318); assay: BSK_KF3CT_MMP9: BioMAP Diversity Plus: KF3CT Assay for Matrix Metallopeptidase 9 (MMP9) Biomarker Activity (AID 2283074); settings: primary human keratinocytes with fibroblasts; actives raise or lower the signal
Protocol: BSK_KF3CT is a cell-based, multiplexed-readout assay that uses keratinocytes and foreskin fibroblasts, a human skin primary cell co-culture, with measurements taken at 24 hours after chemical dosing in a 96-well plate.BSK_KF3CT_MMP9 is an assay component measured in the BSK_KF3CT assay. It measures MMP-9 antibody related to regulation of gene expression using ELISA technology.Data from the assay component BSK_KF3CT_MMP9 was analyzed into 1 assay endpoint. This assay endpoint, BSK_KF3CT_MMP9, was analyzed with bidirectional fitting relative to DMSO as the negative control and baseline of activity. Using a type of binding reporter, gain or loss-of-signal activity can be used to understand changes in the signaling as they relate to the gene MMP9. Furthermore, this assay endpoint can be referred to as a primary readout, because this assay has produced multiple assay endpoints where this one serves a signaling function. To generalize the intended target to other relatable targets, this assay endpoint is annotated to the protease intended target family, where the subfamily is matrix metalloproteinase.
The levels of cell surface (or secreted, indicated by the prefix "s") biomarker endpoints were measured by ELISA. Overt cytotoxicity to cells in confluent adherent cultures (all systems other than the BT system) was assessed by measuring total protein levels using sulforhodamine B (SRB) staining in parallel cultures at the time of biomarker measurements, indicated as SRB endpoints. For proliferation assays for adherent cell types, individual cell types are cultured at sub-confluence and relative cell numbers quantified by SRB staining at time points optimized for each system (48 h: 3C and CASM3C systems; 72 h: BT and HDF3CGF systems; 96 h: SAg system). SRB was performed by staining cells with 0.1% SRB after fixation with 10% TCA and reading wells at 560 nm.Viability and proliferation of PBMC (T cells) was quantified by Alamar Blue reduction for the SAg and BT systems. For PBMC viability (referred to as PBMC Cytotoxicity within the assay endpoint names), cells were plated (75,000/well in a 96-well plate) and then chemical samples added for 1 h before addition of activators, SEB and TSST-1 (20 ng/mL final concentration each). Cells were incubated for 90 h. Then, Alamar Blue (20 uL/well) (Invitrogen, Cat DAL1100) was added for 6 h, and the plates were read with a fluorescence microplate reader at 546/580 nm (excitation/emission). For PBMC proliferation, cells were plated and activated as above but incubated for only 16 h prior to addition of Alamar Blue. Plates were read after 6 h.

SMILES	outcome	AC50
ClC(Cl)c1ccccc1	inactive	–
O=C(O)C(F)(F)OC(F)(F)C(F)(F)OC(F)(F)C(=O)O	inactive	–
O=C(O)C(F)(OC(F)(F)C(F)(F)C(F)(F)F)C(F)(F)F (stereo not given)	inactive	–
Nc1ccc2ccccc2c1	inactive	–
CCCCN(CCCC)N=O	inactive	–
CC(C)(C)c1ccc(O)cc1	inactive	–
N#Cc1cc([N+](=O)[O-])ccc1N	inactive	–
CC(Cl)(Cl)C(=O)O	inactive	–
CCOP(=S)(NC(C)C)Oc1ccccc1C(=O)OC(C)C (stereo not given)	inactive	–
CCCCC(CC)COC(=O)c1c(Br)c(Br)c(Br)c(Br)c1C(=O)OCC(CC)CCCC (stereo not given)	inactive	–
CCCCOCCOP(=O)(OCCOCCCC)OCCOCCCC	–	3.97 µM (active)
CC(C)(C)OOC(C)(C)C	inactive	–
CC(C)(C)c1ccccc1OP(=O)(Oc1ccccc1)Oc1ccccc1	–	8.49 µM (active)
OCC(F)(F)OC(F)(F)C(F)(F)OC(F)(F)C(F)(F)OC(F)(F)F	–	54.1 µM (active) and 51.6 µM (active)
CCNc1nc(Cl)nc(NC(C)(C)C)n1	inactive	–
COP(=O)(CCC(=O)NCO)OC	inactive	–
CC(O)C(F)(F)C(F)(F)F (stereo not given)	inactive	–
CCOP(=S)(OCC)SCS(=O)(=O)CC	inactive	–
CC(C)Nc1ccc(Nc2ccccc2)cc1	–	20 µM (active)
O=S1(=O)OCC2C(CO1)C1(Cl)C(Cl)=C(Cl)C2(Cl)C1(Cl)Cl (stereo not given)	inactive	–

SMILES	outcome	AC50
C=CC(=O)OCC(F)(F)C(F)F	inactive	–
O=P1(N(CCCl)CCCl)NCCCO1 (stereo not given)	inactive	–
CCOP(=S)(OCC)SCn1nnc2ccccc2c1=O	inactive	–
O=C(O)C(Cl)Cl	inactive	–
OCC1CO1 (stereo not given)	inactive	–
ClC1=C(Cl)C2(Cl)C3C(Cl)C(Cl)CC3C1(Cl)C2(Cl)Cl (stereo not given)	–	13.3 µM (active)
O=[N+]([O-])c1ccccc1	inactive	–
OCC(F)(F)OC(F)(F)C(F)(F)OC(F)(F)C(F)(F)OC(F)(F)CO	inactive	–
CCCCC(CC)COP(=O)(Oc1ccccc1)Oc1ccccc1 (stereo not given)	–	3.71 µM (active)
O=C(O)C(F)(F)OC(F)(F)C(F)(F)OC(F)(F)F	inactive	–
COC(=O)C(F)(F)C(F)(F)OC(F)(C(F)(F)F)C(F)(F)OC(F)=C(F)F (stereo not given)	inactive	–
Nc1cc2c3c(c1)C(c1ccccc1)=N[C@@H](NC(=O)c1cccnc1)C(=O)N3CC2	inactive	–
N#Cc1c(-c2ccc(Cl)cc2)[nH]c(C(F)(F)F)c1Br	–	3.97 µM (active)
ClC(Cl)(Cl)c1ccccc1	inactive	–
ClC(Cl)=C(c1ccc(Cl)cc1)c1ccccc1Cl	–	4.38 µM (active)
CCOP(=S)(OCC)SCSc1ccc(Cl)cc1	–	0.324 µM (active)
COP(=O)(O)OC	inactive	–
O=c1ssc(Cl)c1Cl	–	5.92 µM (active)
Cc1ccc(N)cc1N	inactive	–
Cc1ccc([N+](=O)[O-])cc1C	inactive	–
